For 40 compounds, growth results are on record in PubChem BioAssay (NCI).

Molecules are shown by their SMILES. Values joined by “and” are separate entries in the source; they are usually repeats but may differ in a detail not shown here. Equal entries are not always repeated. Compounds without any hit were thinned out: in the full panel of roughly 83,000, 20% have a hit.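 Step 1: grow cells in 96-well plates. Step 2: add test compound at a single concentration. Step 3: incubate 48 h. Step 4: record percent growth.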 Values without a mark were called inactive. Active and inactive are the calls of the source. The calls were made as follows: active = growth percent below 10; inactive = the rest.

The test relates to HL-60(TB) leukemia. In words: NCI-60 one-dose screen, 48 h (100 = growth as untreated, 0 = no growth, -100 = all killed). The conditions noted are these: 10 µM unless noted.
As to `COc1ccc2nc(NC(=O)CSc3nnc4n3S(=O)(=O)c3ccccc3N4C)sc2c1`, the growth was 53.8%.

For `O=C1c2ccc3c4ccc5c6c(ccc(c7ccc(c2c37)C(=O)N1CCC[P+](c1ccccc1)(c1ccccc1)c1ccccc1)c64)C(=O)N(CCC[P+](c1ccccc1)(c1ccccc1)c1ccccc1)C5=O`, the growth was 54.6%.

For `COCCN(C(=O)c1ccc(F)cc1F)c1c(N)n(Cc2ccccc2)c(=O)[nH]c1=O`, the growth is 132%.

For the compound `COc1ccc(/C=C/C(=O)c2cccc(OCCCCOc3cccc(C(=O)/C=C/c4ccc(OC)c(OC)c4)c3)c2)cc1OC`, the growth is 68.6%.

Consider `CCOC(=O)C12CCCC1=CC(=O)CC2` (stereo not given), for which the growth is 100%.

As for `O=c1c2cc(F)ccc2sc2c(N3CCCCC3)nc3ccccc3c12`, the growth was 102%.

Turning to `CC(=O)/C(=C\c1c(-c2ccccc2)[nH]c2ccccc12)S(=O)(=O)c1ccccc1`, the growth is -68.4% (active).

In the case of `CCN(CC)c1ccc(/C=C/C(=O)c2ccc(Nc3nc(Nc4ccccc4)nc(Nc4ccccc4)n3)cc2)cc1`, the growth was 45.6%.

Consider `C=CCCCOC1[C@H](OCc2ccccc2)C(OCc2ccccc2)C(OC)O[C@@H]1CNC(=O)c1cccc(I)c1` (stereo not given in full), for which the growth was 55.1%.

On to `O=C(CI)NC1Oc2ccccc2-c2oc(=O)c(-c3ccccc3)cc21` (stereo not given), for which the growth is -39.3% (active).

With `CC(=O)O[C@H]1CC[C@]2(C)C3=C(C(=O)C[C@H]2C1(C)C)[C@]1(C)CC[C@H]([C@H](C)CCC(=O)O)[C@@]1(C)CC3=O`, the growth was 108%.

For `O=C1/C(=C\c2cn(C(=O)c3ccc(Cl)cc3)c3ccccc23)c2ccccc2N1c1c(Cl)cccc1Cl`, the growth was 103%.

For `C=C1c2c(C)nn(-c3ccc(OC)cc3)c2N(C)C23C[C@@H]1C1(C)c4c(C)nn(-c5ccc(OC)cc5)c4N(C)C(C)(C[C@H]12)C3` (stereo not given in full), the growth is -2.21% (active).

Regarding `N=C(N)c1ccc(-c2ccc(-c3cncc4ccccc34)s2)cc1F`, the growth is -45.5% (active).

As to `O=C(Nc1ccc(Cl)cc1)c1cc2ccccc2cc1OP(=O)(O)O`, the growth was 37.3%.

Consider `CCN1C(=O)/C(=c2\sc3n(c2=O)C2C(NN=3)N(CC)C(=S)N2CC)c2ccccc21` (stereo not given), for which the growth was 87.4%.

In the case of `O=C(O)C1CCCN1C(=O)OCc1ccccc1` (stereo not given), the growth was 102%.

On to `CN1CCN(Cc2ccc(NC(=O)c3cnc(F)c(C#Cc4cnc(N)c5ncccc45)c3)cc2C(F)(F)F)CC1`, for which the growth was -9.84% (active).

With `CC(C)(C)c1cc(NC(=O)Nc2ccc(-c3cn4c(n3)sc3cc(OCCN5CCOCC5)ccc34)cc2)no1`, the growth was 18.7% and 41%.

Consider `Fc1ccc(Nc2nc3nonc3nc2Nc2ccc(F)cc2)cc1`, for which the growth was -17.6% (active).

Regarding `CC(C)CCNC(=O)Cn1cccc(NC(=O)OCc2ccccc2)c1=O`, the growth is 103%.

Regarding `O=C(Nc1ccc(Cl)cc1)Nc1ccccc1CNc1nc(Nc2ccc(OCCN3CCCC3)cc2)ncc1Cl`, the growth is -45.1% (active).

For the compound `Cc1ccc2c(N/N=C\c3ccco3)cc(C)nc2n1`, the growth is -53.3% (active).

`CC1CCC(=O)N1c1ccc(N)cc1` (stereo not given): the growth was 104%.

In the case of `O=C(OCC1CCCO1)c1ccc([N+](=O)[O-])cc1` (stereo not given), the growth was 102%.

Consider `CC(C)N1CCN(Cc2ccc3c(NNC(=O)c4ccccc4)nc4cc(F)ccc4n23)CC1`, for which the growth is 8.42% (active).

Consider `O=[N+]([O-])c1ccc2[nH]cc(-c3c4ccsc4cc4[nH]c5ccc([N+](=O)[O-])cc5c34)c2c1`, for which the growth is 8.08% (active).

`Cc1cc(NCc2cc(Nc3ccnc4cc(Cl)ccc34)ccc2F)nc(N2CCSCC2)n1`: the growth was -61.4% (active).

Take `CCOC(=O)c1cc(-c2cccnc2)nc2c(Cl)cc(Cl)cc12`: the growth is 108%.

For `CC(C)(C)[Si](C)(C)OC1[C@@H](COC(N)=O)O[C@@H](n2cnc3c(N)ncnc32)[C@H]1O[Si](C)(C)C(C)(C)C` (stereo not given in full), the growth is -18% (active).

Consider `CCN1CCN(Cc2ccc(NC(=O)c3cccc(C#Cc4cccc5[nH]nc(N)c45)c3)cc2C(F)(F)F)CC1`, for which the growth was -54.1% (active).

As to `Cn1c(-c2ccc(Br)cc2)c(O)c(=O)c2c(F)cccc21`, the growth is 122%.

For `O=C(CN1CCN(c2cc3c(cc2F)c(=O)c(C(=O)N/N=C/c2ccccc2O)cn3C2CC2)CC1)N/N=C\c1ccccc1O`, the growth was 1.69% (active).

Regarding `O=C1c2ccccc2C(=O)N1OCc1ccccc1`, the growth was 94.2%.

For the compound `O=C(NNc1ccc(-c2ccccc2)nn1)c1ccccc1`, the growth is 98.8%.

Take `Cn1c(=O)c2c(nc3n2CCN(CCc2ccc(OCCN4CCOCC4)cc2)C3)n(C)c1=O`: the growth was 101%.

In the case of `CC(C)=C1C=C2CC[C@@H]3[C@](C)(CCC[C@@]3(C)C(=O)O)[C@H]2CC1`, the growth was 105%.

Take `O=C1Nc2ccccc2SC1c1ccccc1Cl` (stereo not given): the growth was 71%.

Regarding `Cc1ccc2c(c1)/C(=N\N=C/c1cn(C(C)C)c3ccccc13)C(=O)N2`, the growth is -33.3% (active).

As to `COc1cc(OC)c2sc(-c3ccc(-n4cncc4-c4ccc(OC)c(OC)c4)cc3)nc2c1`, the growth is 58.5%.
